IkB signaling: IkB pathway inhibition in ABC-DLBCL cells | ABC-DLBCL IkBa-CBG/CBR dual luciferase ratio, 4 h; response scale: scaled: untreated 0%, proteasome inhibitor 100% | Potency, µM (series often up to 57.1 µM), inactives show at the top dose IkBa stabilization activation | hit rate 0.04% among 110,000; active = well fitted curve in the direction sought with a large enough effect in the signal ratio, not every such curve was filed as active; inconclusive = small, poorly fitted or top-dose-only effect, or a change in a side signal; the % refers to the signal ratio;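 also: potency is read from the fitted curve at half-maximal effect; the direction sought is a rising ratio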
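Curves were fitted separately to fusion (green), unfused (red) and ratio luminescence, then classed by r2, magnitude and activity. Cells: OCI-Ly3, 4 h compound plus doxycycline at 37C; 10 uM MG-132 defined full response.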
p53ts 32C kill: kills p53ts cells at the permissive temperature; hit rate 0.93% among 130,000; H1299-p53A138V at 32C, ATP luminescence viability, 24 h; Potency, µM (titrated, usually from 46.1 µM), without a hit: at the top dose activity change, negative = cytotoxicity, hits mostly cytotoxic;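 also: potency is read from the fitted curve at half-maximal effect; 0% = DMSO and -100% = full killing by reference compound; nearly all actives have a fitted effect of over 55% in size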
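ATP-content luminescence (ATPlite) read-out after 24 h compound exposure at 32C in H1299-p53A138V cells (600/well). Tested up to 46 uM. Normalized to DMSO (0%) and 100 uM tamoxifen (100% killing); Hill-fit AC50.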
p53ts 39C tox: cytotoxicity in p53ts cells at nonpermissive temperature | H1299-p53A138V viability at 39C, ATP luminescence, 24 h | Potency, µM (highest dose often 46.1 µM), for the others: top-dose activity change, negative = cell killing, usual class: cytotoxic | hit rate 1.5% among 130,000 | AID 902; also: potency is read from the fitted curve at half-maximal effect; % is scaled to controls: 0 for no effect and ±100 for the full control effect; nearly all actives have a fitted effect of over 55% in size
IMPase cell inh: IMPase inhibition in cells. 120,000 tested, under 10 active. P97697. inhibition (IP1 accumulation), % at 46.1 µM. CHO-M1 cells, IP1 accumulation, HTRF TR-FRET ratio; active = well fitted curve in the direction sought with a large enough effect in the signal ratio, not every such curve was filed as active; inconclusive = small, poorly fitted or top-dose-only effect, or a change in a side signal; inactive = no such curve, though single readings can be large or run the other way; the % refers to the signal ratio;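 also: cells stimulated with carbachol in lithium chloride buffer; plate controls were DMSO basal wells for no effect and reference inhibitor wells for full effect; higher means more IMPase inhibition seen as more IP1 and lower FRET ratio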
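Elevated IP1 in lysates lowers TR-FRET signal (665/620 ratio and 620 channel reported). Cells were CHO-M1, given carbachol (50 uM as added) plus 50mM LiCl, pH 7.4, 30 min, 37C; compounds titrated up to 46 uM; AC50 by Hill equation.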
FLuc inh: inhibitors of firefly luciferase; purified firefly luciferase, luminescence, 8 min; Potency, µM (titrated, usually from 57.1 µM), without a hit: top-dose activity change, negative = inhibition, usual class: inhibitors; hit rate 2.2% among 72,000; also: potency is read from the fitted curve at half-maximal effect; % is scaled to controls: 0 for no effect and ±100 for the full control effect; nearly all actives have a fitted effect of over 40% in size
Target sequence (P08659 whole entry, looked up): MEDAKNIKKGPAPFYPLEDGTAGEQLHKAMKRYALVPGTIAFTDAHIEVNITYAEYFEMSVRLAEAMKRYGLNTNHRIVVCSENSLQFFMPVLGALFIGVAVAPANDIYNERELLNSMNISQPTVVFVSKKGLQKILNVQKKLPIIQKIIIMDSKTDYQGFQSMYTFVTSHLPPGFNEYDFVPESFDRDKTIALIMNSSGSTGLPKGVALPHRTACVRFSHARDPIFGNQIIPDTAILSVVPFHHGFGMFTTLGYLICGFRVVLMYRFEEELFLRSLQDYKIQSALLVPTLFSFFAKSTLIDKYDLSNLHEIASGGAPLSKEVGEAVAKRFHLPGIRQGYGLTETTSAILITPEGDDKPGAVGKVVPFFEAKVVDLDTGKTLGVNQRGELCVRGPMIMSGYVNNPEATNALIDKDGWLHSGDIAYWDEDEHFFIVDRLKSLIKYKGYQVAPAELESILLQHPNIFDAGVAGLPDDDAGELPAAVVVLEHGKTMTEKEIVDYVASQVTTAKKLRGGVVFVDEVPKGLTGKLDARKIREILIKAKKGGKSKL
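Titration-based qHTS; buffer 50 mM imidazole pH 7.2, 50 mM KCl, 7 mM MgCl2, 10 uM ATP, 0.01% Tween 20, 0.05% BSA; luciferase/luciferin detector mix added after compound; 8 min, ambient; luminescence.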
Imprint erasure: inducers of genomic imprint erasure in mouse ES cells; mouse ES Peg3-LacZ reporter, beta-gal luminescence, 40 h; Potency, µM (doses to about 60.7 µM), for the others: at the top dose activity change, positive = activation, usual class: activators; hit rate 0.02% among 110,000; AID 1948; also: potency is read from the fitted curve at half-maximal effect
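Readout: BetaGlo luminescence (5 min, room temp) for LacZ from the normally silent maternal Peg3 allele in female Peg3LacZ-Neo ES cells. Cells 300/well, 40 h, 37C, 5% CO2. Data normalized per plate to negative controls.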
* marks the source's active call; other numbers are inactive results; [ ] = dose if it differs, or a comment. The full list was thinned out, with hits kept by preference. Unless noted, calls follow the shape of the dose curve; as a rule, active = well fitted curve in the direction sought with a large enough effect; inconclusive = small, poorly fitted or top-dose-only effect, or another doubt; inactive = no such curve, though single readings can be large; an effect the other way counts as inactive or inconclusive.

CCCCN(CCCC)S(=O)(=O)c1ccc(C(=O)Nc2nnc(CSC)o2)cc1 was read as IkB signaling 0%, p53ts 32C kill -20%, p53ts 39C tox 16µM*, IMPase cell inh -1, FLuc inh 3% and Imprint erasure -24%.
`Cc1ccc(-n2nc3ccc(N)cc3n2)cc1` gave IkB signaling 12%, p53ts 32C kill 7.9µM*, p53ts 39C tox 7.9µM*, IMPase cell inh -23, FLuc inh 2µM* and Imprint erasure -56%.
`CCCOC(=O)Nc1ccc(N2CCCCC2)cc1` gave IkB signaling 1%, p53ts 32C kill 13µM*, p53ts 39C tox 16µM*, IMPase cell inh 0, FLuc inh 13µM* and Imprint erasure -44%.
COc1ccc2nc(NCc3ccccc3)[nH]c2c1 was read as IkB signaling 3%, p53ts 32C kill inconclusive, p53ts 39C tox inconclusive, IMPase cell inh 6, FLuc inh 16µM* and Imprint erasure -26%.
`CCN(CC)CCNC(=O)c1cc2c(=O)[nH]c3ccc(C)cc3c2s1` gave IkB signaling -1%, p53ts 32C kill 1%, p53ts 39C tox 0% and Imprint erasure 16%[10.9 µM].
CCCCCS(=O)(=O)c1oc(-c2cccs2)nc1S(=O)(=O)c1ccc(C)cc1 was read as IkB signaling inconclusive, p53ts 32C kill inconclusive, p53ts 39C tox 3.2µM* and Imprint erasure -22%[10.9 µM].
C[C@@H]1CC[C@H]2[C@H](C)C3[C@H](C[C@H]4[C@@H]5CC=C6C[C@@H](O)CC[C@@]6(C)[C@@H]5C[C@@H](O)[C@]34C)N2C1 (stereo partly specified) was read as Imprint erasure -14%[10.9 µM].
Screening COc1cccc(-c2cc(C(=O)NC3CCCC3)no2)c1 returned IkB signaling inconclusive, p53ts 32C kill inconclusive, p53ts 39C tox inconclusive, IMPase cell inh 15, FLuc inh 16µM* and Imprint erasure -37%.
Screening Cn1cccc1C(=O)OCC(=O)c1cc2ccccc2o1 returned IkB signaling inconclusive, p53ts 32C kill -1%, p53ts 39C tox -2%, IMPase cell inh -7, FLuc inh 25µM* and Imprint erasure -9%.
O=C(O)c1cc2c(cc1S(=O)(=O)O)[C@H]1[C@@H](C3[C@H]2[C@@]2(Cl)C(Cl)=C(Cl)C3(Cl)C2(Cl)Cl)[C@]2(Cl)C(Cl)=C(Cl)C1(Cl)C2(Cl)Cl (stereo partly specified) was read as Imprint erasure 3%[10.9 µM].
`CC/C(=N\NC(=O)c1ccc(-c2ccccc2)cc1)C12CC3CC(CC(C3)C1)C2` gave IMPase cell inh -5.
COc1ccc2[nH]cc(CCNc3ncnc4ccc(-c5ccc6c(c5)OCO6)cc34)c2c1 was read as IkB signaling -8%[11.4 µM], p53ts 32C kill 0%, p53ts 39C tox -16%, FLuc inh -1%[2.29 µM] and Imprint erasure -22%.
CCCCCCn1c(CN2CCN(CCO)CC2)nc2c1c(=O)n(C)c(=O)n2C was read as IkB signaling 0%, p53ts 32C kill 2.5µM*, p53ts 39C tox 3.2µM*, IMPase cell inh 8, FLuc inh -6% and Imprint erasure -82%.
`O=C(COc1ccc(Cl)cc1Cl)NC1CCSC1=O` (stereo unspecified) gave IkB signaling 6%, p53ts 32C kill -20%, p53ts 39C tox inconclusive, IMPase cell inh -9, FLuc inh 25µM* and Imprint erasure -10%.
Screening CCOc1ccc2nc(N3CCC(C(=O)N4CCN(C5CCCCC5)CC4)CC3)sc2c1 returned IkB signaling 9%, p53ts 32C kill -25%, p53ts 39C tox -29%, IMPase cell inh 3, FLuc inh 16µM* and Imprint erasure -8%.
`COc1ccc(OC2C(O)COC2/C=C/c2ccccc2)cc1` (stereo unspecified) gave p53ts 32C kill 6%[9.22 µM] and p53ts 39C tox 1%[9.22 µM].
CC1CCC2C(=O)OC(Cc3ccccc3)CN2C1c1ccc(Br)cc1 (stereo unspecified) was read as p53ts 32C kill 3%[9.22 µM] and p53ts 39C tox 1%[9.22 µM].
`Cc1cc(C)n(-c2cc(C(C)(C)C)nc3c(-c4ccc(Cl)cc4)cnn23)n1` gave IMPase cell inh -2.
O=C1OC2(c3cc(Br)c(O)c(Br)c3Oc3c2cc(Br)c(O)c3Br)c2c(Cl)c(Cl)c(Cl)c(Cl)c21 was read as IkB signaling -9%, p53ts 32C kill -4%[1.84 µM], p53ts 39C tox 3% and Imprint erasure -1%.
For N[C@@H](C(=O)O)[C@@H]1C[C@H]1C(=O)O the results were IkB signaling 0% and FLuc inh 2%.
Screening N[C@H](CS(=O)O)C(=O)O returned IkB signaling 2% and FLuc inh 0%.
CCc1ccccc1N1CC(c2nc3ccccc3n2CCCOc2ccc(Cl)cc2)CC1=O (stereo unspecified) was read as IkB signaling inconclusive, p53ts 32C kill inconclusive, p53ts 39C tox 20µM* and Imprint erasure -13%[10.9 µM].
`O=[N+]([O-])c1ccc2c(c1)c(S(=O)(=O)O)cc1nonc12` gave IkB signaling -1%[11.4 µM], p53ts 32C kill 4%[9.22 µM], p53ts 39C tox 23%[9.22 µM], FLuc inh 0%[11.4 µM] and Imprint erasure 5%[10.9 µM].
For CC(C)Oc1cc(O)c2c(=O)c(-c3ccc(O)cc3)coc2c1 the results were IkB signaling -3%, p53ts 32C kill inconclusive, p53ts 39C tox inconclusive, IMPase cell inh -7, FLuc inh 13µM* and Imprint erasure -22%.
Cc1cc(C(=O)CN2C(=O)c3ccccc3S2(=O)=O)c(C)n1-c1ccccc1 was read as IkB signaling inconclusive, p53ts 32C kill 13µM*, p53ts 39C tox 7.9µM*, IMPase cell inh 16, FLuc inh 7.9µM* and Imprint erasure -61%.
For O=[N+]([O-])c1ccc2c(c1)Cc1cc(N=Cc3ccc4c(c3)OCO4)ccc1-2 the results were IkB signaling 0%[11.4 µM], p53ts 32C kill 3%[9.22 µM], p53ts 39C tox 0%[9.22 µM], FLuc inh -3%[11.4 µM] and Imprint erasure 5%[10.9 µM].
COc1cccc(NC(=O)CSc2nnc(NC(=O)NC3CCCCC3)s2)c1 was read as IkB signaling inconclusive, p53ts 32C kill 11µM*, p53ts 39C tox 13µM* and Imprint erasure inconclusive.
For NC(=O)c1ccccc1N/C=C/C(=O)c1ccc(Cl)cc1Cl the results were IMPase cell inh 6.
O=C1NC(=O)c2cc([N+](=O)[O-])ccc21 was read as IkB signaling 4%, p53ts 32C kill 4%[1.84 µM], p53ts 39C tox 14% and Imprint erasure -4%.
Screening O=C(CC(c1ccccc1)c1cc(Br)ccc1O)NCCN1CCOCC1 (stereo unspecified) returned IkB signaling 4%, p53ts 32C kill 1%, p53ts 39C tox 8%, IMPase cell inh 5, FLuc inh 2% and Imprint erasure -7%.
Screening C/C(CCC(=O)OC[C@@H]1O[C@H](C#Cc2ccccc2)C=C[C@@H]1Oc1ccc(C)cc1)=N/OC[C@@H](O)COCc1ccco1 returned p53ts 32C kill -1%[9.22 µM], p53ts 39C tox 3%[9.22 µM] and FLuc inh 0%[11.4 µM].
